B1: chr2:61719535:61719536:-_ENSG00000082898_ENST00000401558|hu_mus|FALSE|FALSE (ssRNA)
RNA: GGGAGUUCUACAGUCCGACGAUCGUUUACUACUGUCUUCAAAAAUUUCCAGUGUGCUCUCAAAAAUCUUGGGUAUUGACCUACUAUGUACAUGAUAUUCGAUGCAAUAAUAGCUUUAUUAUCUUUGCCUCUUUUCUGCUCACACAACAGAGGAUUGAGCAUCA
B2: chr2:48026839:48026840:+_ENSG00000116062_ENST00000540021|hu_hu|hu_hu_hu_mus_False|38_78 (ssRNA)
RNA: GGGAGUUCUACAGUCCGACGAUCAUAGUGAGCCACUAGCGUCCUAAAUCUGGAACAAUGGCGAUCAUCCGAAAACUGGCCGAUGAAAAACUUGCCCAGUGAAGUAUCCACAAAGCAAACACCAUACACACGAGUGUGACCAGACAACAGAGGAUUGAGCAUCA
B3: chr1:180251914:180251915:+_ENSMUSG00000026500_ENSMUST00000027781|mus_hu|FALSE|FALSE (ssRNA)
RNA: GGGAGUUCUACAGUCCGACGAUCAGAUCCUAAUGAACCAUACAAUAUUGAAUGCCGGGCGCAGGGAGUAUUUUCAACAUCUAAAAAUCCUAGGAGCUUAAGGGACUUCCAAUAUGAUAAAUGUAACGACGUACAAGAUGCCUUCAACAGAGGAUUGAGCAUCA
B4: 106713800_106713920_1116_CDS_ENSMUSG00000018363_ENSMUST00000103067|mouse|control|control (ssRNA)
RNA: GGGAGUUCUACAGUCCGACGAUCCCUGCUCAUGUAAUUUCUAUGUCGCUGGGACCUGACUCUUCUCUCUGCUAGUCUGGGGUCUGAAGAAUGUCCACACGUUGCACCAUUUGUUCCAGUAAUUGGAGUAUUCUCAUCCACAAACAACAGAGGAUUGAGCAUCA
B5: chr2:48035047:48035048:-_ENSG00000138081_ENST00000403359|hu_hu|motif|central (ssRNA)
RNA: GGGAGUUCUACAGUCCGACGAUCACAAAAUUGCAGCUUAUUUUCUUCACUUCUGUCCCUUCAAGUCUUUACACAGUAAUGCGGAAACACCCAGCUUUGAGAUCCUGAGUCAAUAUAUUGCCACUUUCUUUUUGGUAGCUUGAGCAACAGAGGAUUGAGCAUCA
B6: chr17:56552419:56552420:-_ENSMUSG00000013236_ENSMUST00000086828|mus_mus|mus_mus_mus_hu_False|38_58 (ssRNA)
RNA: GGGAGUUCUACAGUCCGACGAUCAAAAAAUACACUAUUUAAAAAAAAUGAAAUGUCACGGGAUACAGUUACACUGACACUAUUAAAAGAAAGCUGGAAAAAAAAUGCAGCCCAGUGUCCCCAGGCUGCAGAGCGGGGAGGAGCCAACAGAGGAUUGAGCAUCA
B7: 173052199_173052319_2237_3pUTR_ENSMUSG00000038400_ENSMUST00000036248|mouse|control|control (ssRNA)
RNA: GGGAGUUCUACAGUCCGACGAUCCUGUAUCCACCUGGCACCAAAUUCGGGGACUGCUUUGGCUUUGGGGAUGCACCUUGCCCCCAAACACUGAACCUUCAUAGUUUUUGUGUUUUAAAGAGGAAGAAAAAAAAAAAAACUAAGCAACAGAGGAUUGAGCAUCA
B8: chr7:72441615:72441616:-_ENSMUSG00000030516_ENSMUST00000102592|mus_hu|FALSE|FALSE (ssRNA)
RNA: GGGAGUUCUACAGUCCGACGAUCAAAAUUUUCAAAUGCAUAGCCAGAAAGAACAGAAAACCACCACUGCCCCUUGUCAAAAAAAAAAAAAAAGAAAAGAAAAGAAAAGAAAAAAAUAUCCCCAAAUCACACCACUAUUUUCUUCAACAGAGGAUUGAGCAUCA
B9: 14336767_14358337_2061_CDS_ENSG00000038382_ENST00000344204|human|control|control (ssRNA)
RNA: GGGAGUUCUACAGUCCGACGAUCAUACACGUCGUCCAGCAGCUCCUUCUGCAGCUCCUCCAGCCACGUCCACAGCUCUUUCACAUGGGUGUGAAAGGACACUGACAUGUCCAGUAGGAUCUUUCGCUGCUCAACACGCCGAACCAACAGAGGAUUGAGCAUCA
B10: chr10:7433921:7433922:+_ENSMUSG00000040021_ENSMUST00000165952|mus_mus|motif|central (ssRNA)
RNA: GGGAGUUCUACAGUCCGACGAUCGCUUUGUGUAUGUUAGGCAAGUGCUCUACCACUGAGCCAUAUCCUUAGCCCCGGGAAAAUGUACUUUCUUAGUGAGUACAUACACGUAAAUUAAAAAAAAAAAUUACAAACUGAAAAUAACAACAGAGGAUUGAGCAUCA
B11: chr10:7433921:7433922:+_ENSMUSG00000040021_ENSMUST00000165952|mus_mus|FALSE|FALSE (ssRNA)
RNA: B10 RNA with G76U, G77A
B12: chr2:71272186:71272187:+_ENSMUSG00000027018_ENSMUST00000028408|mus_mus|FALSE|FALSE (ssRNA)
RNA: GGGAGUUCUACAGUCCGACGAUCCUGUGCCUGUAUUGCCAUAUCUUCACUGAAUCCUUGCAGUAAUCUUUCCCGGGAGAAACUGGGCAAAAAUUGACAAAACUUCACAAGCACAAAGUCUCUUAGUUUCAAAUAGCUUCUGGACAACAGAGGAUUGAGCAUCA
B13: chr7:117185563:117185564:+_ENSMUSG00000066232_ENSMUST00000084731|mus_mus|FALSE|FALSE (ssRNA)
RNA: GGGAGUUCUACAGUCCGACGAUCGGGCUUCAGGUUCUUCCACGUAAGUGCAUGGGAAACUCCUUGAUUAAUAUAAUUUAAUGUCUGCUGUAAAACUCGAGGCGCCAUAUAUUGUUUUUCCUUGUACUGAUAUAACACUUUCAACAACAGAGGAUUGAGCAUCA
B14: chr11:134117569:134117570:+_ENSG00000151502_ENST00000281187|hu_hu|motif|central (ssRNA)
RNA: GGGAGUUCUACAGUCCGACGAUCAGAAACAUGUAAACACUGCAGCUGCUUAAUUACAAGUUGCACUGCUUGAUUUAGUACCGGUGCACUCCCAGGUUUGGGGACCUUAAGAGAGGGGGACAGGAGCCUCCCCUCACUUUCACACAACAGAGGAUUGAGCAUCA
B15: chr18:65376317:65376318:+_ENSMUSG00000024589_ENSMUST00000163516|mus_hu|FALSE|FALSE (ssRNA)
RNA: GGGAGUUCUACAGUCCGACGAUCUUUCAUGCCAACAGGAAGCUAACCCUUUUCUAGAAAACGUUCUCCAAGCUCCCGUCCUAAUGCUGUGGCACUUUCUCUGACAUACUGAGAACACUCUGGGGUGGGGGUGUGUGUAUGCAACAACAGAGGAUUGAGCAUCA
B16: 56885736_56885856_9979_3pUTR_ENSMUSG00000055296_ENSMUST00000068792|mouse|control|control (ssRNA)
RNA: GGGAGUUCUACAGUCCGACGAUCAUCUUAUAUUGAUCUAGAUUUGACCACAGAUAAACCUUGUACUGCCUAGUCUUGUGUCAACUUGACACAGCUGGAGUUAUCACAGAGAAAGGAGCUUCAGUUGAGGAAAUGCCUCCAUGACAACAGAGGAUUGAGCAUCA
B17: chr11:75578338:75578339:+_ENSMUSG00000020849_ENSMUST00000067664|perfect_dup|FALSE|FALSE (ssRNA)
RNA: GGGAGUUCUACAGUCCGACGAUCUUAAGAACUUUUGAAAACUGUUUAAAAAAAAAAAAAAAAAACCAACAGGGCAGGAACCUAAAUUCUGAGACCAAAUGUAAAAGUCAGAUUUGGUGGUUCUCAGUGACAAUGGGGAGUUUCCAACAGAGGAUUGAGCAUCA
B18: chr1:60041781:60041782:+_ENSMUSG00000041040_ENSMUST00000036540|mus_mus|motif|central (ssRNA)
RNA: GGGAGUUCUACAGUCCGACGAUCUUAAGGAGUGAAUCUCAACUUUACAAAUUUAGUAAUGGCAAGUUUACUUUAGUUUCCGGAAAGAAAACCUCAGGAUCUCAGUUCAAUCCCAGACAGAGAAAGCUCUCCAUGGGGCCACUGCAACAGAGGAUUGAGCAUCA
B19: chr13:31725248:31725249:-_ENSG00000120694_ENST00000320027|perfect_dup|motif|central (ssRNA)
RNA: GGGAGUUCUACAGUCCGACGAUCUUUGGAUUUUGCAUCCAAUUUGUACUUGGUUUUAAAUUCAGCACAAAAAUGUUCGGCGGGCUUCUCAUCAAAGUUCUUUCCUCCUAAGAAGGGAUCAAAAGCUGUGCCUAGAACCUUCAGCAACAGAGGAUUGAGCAUCA
B20: chr2:35037708:35037709:-_ENSMUSG00000026878_ENSMUST00000028238|mus_hu|FALSE|FALSE (ssRNA)
RNA: GGGAGUUCUACAGUCCGACGAUCCUGUUUUUACAACAGAGUUUUUUCUUUUUUUUUAAUUAAACCCAGUAAGAUGUACAGAAGACAAUGAGGCAGUAAAAAGUACUGCUUCCAACAGACAGAGGUGAAAGGUCAAAUGAGGGGCAACAGAGGAUUGAGCAUCA
B21: chr11:75578338:75578339:+_ENSMUSG00000020849_ENSMUST00000067664|perfect_dup|motif|central (ssRNA)
RNA: B17 RNA with U82G, A83G
B22: chr13:99559765:99559766:-_ENSMUSG00000041685_ENSMUST00000040340|mus_mus|motif|central (ssRNA)
RNA: GGGAGUUCUACAGUCCGACGAUCCUGAACUUCCUUUAUUAAUUCCUGUAAUUUUCUAACAAGAUCCAAAUGACAAUUUGCGGAUUUCUCUGUAGAUGUUUUGAAUACAUCCCACAUUGGUGCAAAUGUUCCAAGUUGUGAAUACAACAGAGGAUUGAGCAUCA

Where a chain is given by its changes, count along the chain named. In all, about 24,000 sequences were measured (“enrichment r”: median about 0.99, highest 2% from about 3.7 on). The full list was thinned out, with the highest values kept by preference.

This assay addresses T1, UNK ZnF1-3 (human, UniProt Q9C0B0 31-174).
T1 sequence: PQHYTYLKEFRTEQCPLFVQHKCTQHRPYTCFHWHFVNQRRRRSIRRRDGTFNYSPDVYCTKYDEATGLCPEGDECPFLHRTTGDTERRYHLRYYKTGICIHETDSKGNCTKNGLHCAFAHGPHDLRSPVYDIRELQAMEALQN
Put plainly: nsRBNS (natural sequence RNA bind-n-seq); RBNS binding buffer (assumed for nsRBNS): 25 mM Tris pH 7.5, 150 mM KCl, 3 mM MgCl2, 0.01% Triton X-100, 500 ug/ml BSA, 20 U/ml SUPERase-In, 4 C; UNK is unkempt and MSI1 is Musashi-1; names of the RNAs are library labels; protein concentration not given here; high values mean tight binding.
Turning to B1, the binding signal is 0.747 enrichment R.

Take B2: the binding signal was found to be 1.33 enrichment R.

In the case of B3, the binding signal is 1.57 enrichment R.

Molecule B4 showed a binding signal of 0.982 enrichment R.

B5 gave a binding signal of 0.585 enrichment R.

With B6, the binding signal was 9.74 enrichment R.

For the molecule B7, the binding signal was found to be 2.34 enrichment R.

Molecule B8 yielded a binding signal of 5.91 enrichment R.

Molecule B9 registered a binding signal of 0.394 enrichment R.

With B10, the binding signal was determined as 5.64 enrichment R.

As for B11, the binding signal stood at 8.06 enrichment R.

On to B12, for which the binding signal was 1.25 enrichment R.

B13 returned a binding signal of 1.59 enrichment R.

The molecule B14 yielded a binding signal of 0.758 enrichment R.

Take B15: the binding signal was found to be 0.949 enrichment R.

For the molecule B16, the binding signal stood at 1.28 enrichment R.

As to B17, the binding signal came to 4.7 enrichment R.

In the case of B18, the binding signal turned out to be 0.919 enrichment R.

Molecule B19 yielded a binding signal of 1.17 enrichment R.

The molecule B20 gave a binding signal of 1.64 enrichment R.

B21 showed a binding signal of 5.06 enrichment R.

B22 showed a binding signal of 0.623 enrichment R.

These data come from PMC12136788.
